In PubChem BioAssay (NCI):
The panel holds about 83,000 compounds, 20% with a hit somewhere; the sample as a whole holds those more often.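 Results are percent growth after 48 hours of single-concentration exposure. 100 means growth as in untreated cells, lower positive values show inhibition; negative values down to -100 show cell death.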 Calls of active or inactive are those of the source. How the source made its calls: active means growth percent below 10; inactive means the rest.

Key:
Assay in all cases: NCI-60 one-dose screen, 48 h (100 = growth as untreated, 0 = no growth, -100 = all killed)
Settings in all cases: 10 µM unless noted
DU-145 prostate = system: DU-145 prostate
K-562 leukemia = system: K-562 leukemia
MALME-3M melanoma = system: MALME-3M melanoma
MDA-MB-231 breast = system: MDA-MB-231 breast
RXF 393 renal = system: RXF 393 renal
SF-268 CNS = system: SF-268 CNS
SF-295 CNS = system: SF-295 CNS
SF-539 CNS = system: SF-539 CNS
UACC-257 melanoma = system: UACC-257 melanoma
M14 melanoma = system: M14 melanoma
HCT-15 colon = system: HCT-15 colon
HT29 colon = system: HT29 colon
SNB-75 CNS = system: SNB-75 CNS
SNB-19 CNS = system: SNB-19 CNS
U251 CNS = system: U251 CNS
PC-3 prostate = system: PC-3 prostate
SK-MEL-5 melanoma = system: SK-MEL-5 melanoma
UACC-62 melanoma = system: UACC-62 melanoma
LOX IMVI melanoma = system: LOX IMVI melanoma
SK-MEL-28 melanoma = system: SK-MEL-28 melanoma

Measured: growth

O=C(CCCCCCSc1nc(-c2ccc(Cl)cc2)cc(-c2ccc(Cl)cc2)n1)NO
inactive: DU-145 prostate 22.4% | K-562 leukemia 24.4% | MALME-3M melanoma 15% | MDA-MB-231 breast 61.1% | SF-268 CNS 30.4% | SF-295 CNS 52.6% | SF-539 CNS 28.4% | UACC-257 melanoma 31.5% | M14 melanoma 31.7% | HCT-15 colon 23.6% | HT29 colon 20.4% | SNB-75 CNS 57.7% | SNB-19 CNS 37.3% | U251 CNS 16.6% | PC-3 prostate 42.8% | UACC-62 melanoma 16.1%
active: RXF 393 renal 2.65% | SK-MEL-5 melanoma 5.66% | LOX IMVI melanoma 2.18%

COc1ccc2c3ccnc(C(F)(F)F)c3n(CCCCN)c2c1
inactive: DU-145 prostate 71.4% | K-562 leukemia 71.1% | MALME-3M melanoma 43.7% | MDA-MB-231 breast 41.5% | RXF 393 renal 49.8% | SF-268 CNS 67.5% | SF-295 CNS 59.7% | SF-539 CNS 34.6% | UACC-257 melanoma 37.9% | M14 melanoma 23.6% | HCT-15 colon 62.9% | HT29 colon 22.6% | SNB-75 CNS 49.2% | SNB-19 CNS 68% | U251 CNS 46.4% | PC-3 prostate 22.8% | SK-MEL-5 melanoma 70.7% | UACC-62 melanoma 39.2% | LOX IMVI melanoma 32.3%

C#CC(OC(=O)N(C)C)(c1ccccc1)c1ccc(F)cc1 (stereo not given)
inactive: DU-145 prostate 105% | K-562 leukemia 120% | MALME-3M melanoma 142% | MDA-MB-231 breast 101% | RXF 393 renal 87.7% | SF-268 CNS 91.1% | SF-295 CNS 115% | SF-539 CNS 107% | UACC-257 melanoma 87.8% | M14 melanoma 129% | HCT-15 colon 94.8% | HT29 colon 116% | SNB-75 CNS 93% | SNB-19 CNS 120% | U251 CNS 94.8% | PC-3 prostate 102% | SK-MEL-5 melanoma 112% | UACC-62 melanoma 86.2% | LOX IMVI melanoma 78.3%

CC1(C)C(=O)/C(=C\c2ccco2)C[C@]2(C)[C@H]3CC=C4[C@@H]5C[C@](C)(C(=O)O)CC[C@]5(C)CC[C@@]4(C)[C@]3(C)CC[C@@H]12
active: DU-145 prostate -33.5% [100 µM] | K-562 leukemia 4.42% [100 µM] | MALME-3M melanoma -70% [100 µM] | MDA-MB-231 breast -58.5% [100 µM] | RXF 393 renal -85.6% [100 µM] | SF-268 CNS -77.7% [100 µM] | SF-295 CNS -48.8% [100 µM] | SF-539 CNS -77.5% [100 µM] | UACC-257 melanoma -49.3% [100 µM] | M14 melanoma -43.4% [100 µM] | HCT-15 colon -86.4% [100 µM] | HT29 colon -50.8% [100 µM] | SNB-75 CNS -82.5% [100 µM] | SNB-19 CNS -91.7% [100 µM] | U251 CNS -80.8% [100 µM] | PC-3 prostate -32.2% [100 µM] | SK-MEL-5 melanoma -72.7% [100 µM] | UACC-62 melanoma -83.7% [100 µM] | LOX IMVI melanoma -93.6% [100 µM]

COc1ccc(C(=O)/C=C/c2ccccn2)c(O)c1
active: LOX IMVI melanoma -54.9%
inactive: DU-145 prostate 45.1% | K-562 leukemia 41.9% | MALME-3M melanoma 88.2% | MDA-MB-231 breast 82.4% | RXF 393 renal 56.2% | SF-268 CNS 90.5% | SF-295 CNS 97.1% | SF-539 CNS 49.4% | UACC-257 melanoma 100% | M14 melanoma 86.6% | HCT-15 colon 39.7% | HT29 colon 72.2% | SNB-75 CNS 78.1% | SNB-19 CNS 73.1% | U251 CNS 87.5% | PC-3 prostate 95.5% | SK-MEL-5 melanoma 95% | UACC-62 melanoma 90.8% | SK-MEL-28 melanoma 90.7%

O=C(CCN1CCCCC1)c1ccc2ccccc2c1
inactive: DU-145 prostate 98.6% | K-562 leukemia 111% | MALME-3M melanoma 106% | MDA-MB-231 breast 102% | RXF 393 renal 102% | SF-268 CNS 98.2% | SF-295 CNS 99.4% | SF-539 CNS 108% | UACC-257 melanoma 98.5% | M14 melanoma 107% | HCT-15 colon 103% | HT29 colon 99.7% | SNB-75 CNS 93.6% | SNB-19 CNS 103% | U251 CNS 93.3% | PC-3 prostate 97.6% | SK-MEL-5 melanoma 97% | UACC-62 melanoma 97.2% | LOX IMVI melanoma 93.3%

CC(C)CCSC1=CC(=O)c2ccccc2C1=O
inactive: DU-145 prostate 77% | K-562 leukemia 19.3% | RXF 393 renal 43.8% | SF-268 CNS 74.6% | SF-295 CNS 103% | SF-539 CNS 94.4% | UACC-257 melanoma 58.6% | M14 melanoma 68.3% | HCT-15 colon 72% | HT29 colon 97% | SNB-19 CNS 92.3% | U251 CNS 86.3% | PC-3 prostate 37.8% | SK-MEL-5 melanoma 67.8% | UACC-62 melanoma 74% | LOX IMVI melanoma 38%
active: MALME-3M melanoma -23.5% | MDA-MB-231 breast 0.131% | SNB-75 CNS 7.99%

O=C(Nc1cccnc1)c1ccc2ccc3ccc(C(=O)Nc4cccnc4)nc3c2n1
active: RXF 393 renal -50.4% | SF-295 CNS 5.39% | SF-539 CNS -6.56% | HT29 colon 7.42%
inactive: DU-145 prostate 14.6% | K-562 leukemia 17.1% | MALME-3M melanoma 46.7% | MDA-MB-231 breast 25.2% | SF-268 CNS 15.9% | UACC-257 melanoma 30.8% | M14 melanoma 15.5% | HCT-15 colon 19.9% | SNB-75 CNS 40.6% | SNB-19 CNS 13.2% | U251 CNS 12.2% | PC-3 prostate 33.2% | SK-MEL-5 melanoma 26.3% | UACC-62 melanoma 29% | LOX IMVI melanoma 14%

CCOC(=O)c1nn(C2CCCCO2)c2ccc(NS(=O)(=O)c3ccc(C)cc3)cc12 (stereo not given)
inactive: DU-145 prostate 106% | K-562 leukemia 82.8% | MALME-3M melanoma 102% | MDA-MB-231 breast 94.2% | RXF 393 renal 119% | SF-268 CNS 96.2% | SF-295 CNS 99.7% | SF-539 CNS 105% | UACC-257 melanoma 97% | M14 melanoma 101% | HCT-15 colon 105% | HT29 colon 102% | SNB-75 CNS 80.5% | SNB-19 CNS 99.6% | U251 CNS 90.6% | PC-3 prostate 92.6% | SK-MEL-5 melanoma 98.7% | UACC-62 melanoma 86.6% | LOX IMVI melanoma 99.3% | SK-MEL-28 melanoma 101%

CCCn1ccnc1C(O)c1ccc(OCc2ccccc2)c(OC)c1 (stereo not given)
inactive: DU-145 prostate 104% | K-562 leukemia 107% | MALME-3M melanoma 80.9% | MDA-MB-231 breast 93.7% | RXF 393 renal 112% | SF-268 CNS 93.4% | SF-295 CNS 76.4% | SF-539 CNS 92.8% | UACC-257 melanoma 93.6% | M14 melanoma 97.2% | HCT-15 colon 93.5% | HT29 colon 103% | SNB-75 CNS 71.2% | SNB-19 CNS 82.8% | U251 CNS 86.8% | PC-3 prostate 82.7% | SK-MEL-5 melanoma 93.5% | UACC-62 melanoma 87.3% | LOX IMVI melanoma 94.4%

C=C1C(=O)O[C@H]2[C@H]1CC/C(COC(=O)NCc1ccc(Cn3c(=O)sn(-c4ccc(Cl)cc4)c3=O)cc1)=C\CC[C@@]1(C)O[C@@H]21
inactive: DU-145 prostate 18.1% | MALME-3M melanoma 65.2% | MDA-MB-231 breast 54.7% | RXF 393 renal 62% | SF-268 CNS 83.7% | SF-295 CNS 99.5% | SF-539 CNS 90.8% | UACC-257 melanoma 72.9% | M14 melanoma 59.2% | HCT-15 colon 54.5% | HT29 colon 37.8% | SNB-75 CNS 79.7% | SNB-19 CNS 91.9% | U251 CNS 90.2% | PC-3 prostate 76.2% | SK-MEL-5 melanoma 97.6% | UACC-62 melanoma 76.5% | LOX IMVI melanoma 58.4% | SK-MEL-28 melanoma 101%
active: K-562 leukemia 6.2%

COc1ccc2nc3c(cc2c1)C(=O)CC(C(F)(F)F)C3 (stereo not given)
inactive: K-562 leukemia 16.7% | MALME-3M melanoma 49.6% | MDA-MB-231 breast 60% | SF-268 CNS 57.4% | SF-295 CNS 45.3% | SF-539 CNS 22.6% | UACC-257 melanoma 82% | HCT-15 colon 37.8% | HT29 colon 10.9% | SNB-19 CNS 50.3% | U251 CNS 84.7% | PC-3 prostate 33% | SK-MEL-5 melanoma 31.4% | UACC-62 melanoma 39.8% | LOX IMVI melanoma 43.8%
active: DU-145 prostate 4.31% | RXF 393 renal -1.91% | M14 melanoma 8.65% | SNB-75 CNS 7.87%

CCN(CC)CCCC(C)Nc1c2ccc(C)cc2nc2ccc(OC)cc12 (stereo not given)
inactive: MALME-3M melanoma 53.3% | MDA-MB-231 breast 41.9% | RXF 393 renal 23.7% | SF-268 CNS 39.4% | SF-539 CNS 10.2% | HCT-15 colon 18.2% | SNB-75 CNS 41% | SNB-19 CNS 43.7% | U251 CNS 31.2% | PC-3 prostate 30.9% | SK-MEL-5 melanoma 82.1% | UACC-62 melanoma 74.4% | SK-MEL-28 melanoma 62.1%
active: DU-145 prostate 4.05% | K-562 leukemia 4.22% | SF-295 CNS 8.67% | UACC-257 melanoma -76% | M14 melanoma -10.2% | HT29 colon -26.1% | LOX IMVI melanoma -70.8%

O=C1CC(c2ccc3c(c2)OCO3)Nc2ccccc21 (stereo not given)
active: DU-145 prostate 7.64% | RXF 393 renal -22% | SF-295 CNS 4.53% | SF-539 CNS 0.134% | M14 melanoma -15.8% | HT29 colon 4.29% | SNB-75 CNS 7.16%
inactive: K-562 leukemia 12.4% | MALME-3M melanoma 46% | MDA-MB-231 breast 38.9% | SF-268 CNS 43.1% | UACC-257 melanoma 42.3% | HCT-15 colon 22% | SNB-19 CNS 33.2% | U251 CNS 15% | PC-3 prostate 16.8% | SK-MEL-5 melanoma 18.9% | UACC-62 melanoma 20.1% | LOX IMVI melanoma 37.4%

NNC(=O)c1ccc(C(=O)NN)cc1
inactive: DU-145 prostate 109% | K-562 leukemia 112% | MALME-3M melanoma 98% | MDA-MB-231 breast 117% | RXF 393 renal 111% | SF-268 CNS 106% | SF-295 CNS 106% | SF-539 CNS 115% | UACC-257 melanoma 94.6% | M14 melanoma 114% | HCT-15 colon 112% | HT29 colon 97.9% | SNB-75 CNS 113% | SNB-19 CNS 103% | U251 CNS 93.2% | PC-3 prostate 114% | SK-MEL-5 melanoma 108% | UACC-62 melanoma 97.6% | LOX IMVI melanoma 102% | SK-MEL-28 melanoma 114%
